PLK1 PBD inh: qHTS for Inhibitors of PLK1-PDB (polo-like kinase 1 - polo-box domain): Primary Screen. Serine/threonine-protein kinase PLK1 (Homo sapiens), P53350. Plk1 PBD binding of FITC phosphopeptide, fluorescence polarization. Potency, µM, inactives show max response, negative = inhibition, actives largely listed as inhibitors. 360,000 tested, 2.8% active; note: potency is the fitted concentration of half-maximal effect; series mostly up to about 57 µM; % is set by controls: 0 for no effect and ±100 for the full control effect; nearly all actives have a fitted effect of over 65% in size
Target sequence (P53350 whole entry, looked up, the tested form may be a part): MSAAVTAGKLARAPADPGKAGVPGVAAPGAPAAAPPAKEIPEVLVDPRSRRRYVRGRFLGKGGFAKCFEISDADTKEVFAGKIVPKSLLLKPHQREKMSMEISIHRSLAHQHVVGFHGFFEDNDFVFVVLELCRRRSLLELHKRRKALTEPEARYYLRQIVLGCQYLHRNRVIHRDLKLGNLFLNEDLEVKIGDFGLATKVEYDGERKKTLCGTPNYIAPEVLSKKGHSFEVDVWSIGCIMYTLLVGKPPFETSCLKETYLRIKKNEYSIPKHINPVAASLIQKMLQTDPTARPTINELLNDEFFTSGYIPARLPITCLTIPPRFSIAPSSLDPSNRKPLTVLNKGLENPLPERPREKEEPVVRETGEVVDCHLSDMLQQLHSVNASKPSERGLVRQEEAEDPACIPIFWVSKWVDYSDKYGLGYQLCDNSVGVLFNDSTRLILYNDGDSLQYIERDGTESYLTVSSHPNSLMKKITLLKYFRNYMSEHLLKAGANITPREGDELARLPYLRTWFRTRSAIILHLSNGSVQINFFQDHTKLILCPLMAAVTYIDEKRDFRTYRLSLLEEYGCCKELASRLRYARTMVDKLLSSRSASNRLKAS
KAT2A inh: qHTS Assay for Inhibitors of GCN5L2. GCN5L2 HAT assay, ThioGlo1 CoA-SH fluorescence. 390,000 tested, 0.21% active. AID 504327, 2011. Potency, µM (doses to about 58.9 µM), for the others: at the highest dose activity change, negative = inhibition, usual class: inhibitors; note: potency is the fitted concentration of half-maximal effect; % is set by controls: 0 for no effect and ±100 for the full control effect
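ThioGlo1-coupled HAT assay: 20nM GCN5L2, 70uM acetyl-CoA, 75uM H3(1-25) peptide, pH 7.5. Fluorescence read at 340/540nm at start and after 20 min at room temperature.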
JMJD2A Tudor: qHTS Assay for Inhibitors of JMJD2A-Tudor Domain; Lysine-specific demethylase 4A (Homo sapiens), O75164; Potency, µM (series often up to 114 µM), without a hit: at the highest dose activity change, negative = inhibition, hits mostly inhibitors; 390,000 tested, 4.4% active; AID 504339, 2011; AlphaScreen JMJD2A-Tudor / H3K4me3 peptide binding; note: potency is the fitted concentration of half-maximal effect; % is set by controls: 0 for no effect and ±100 for the full control effect; nearly all actives have a fitted effect of over 50% in size
HP1b chromo inh: HTS for Inhibitors of HP1-beta Chromodomain Interactions with Methylated Histone Tails | AlphaScreen HP1-beta / biotin-H3K9me3 peptide binding | 390,000 tested, 0.56% active | Potency, µM (highest dose often 114 µM), for the others: at the top dose activity change, negative = inhibition, usual class: inhibitors; note: potency is the fitted concentration of half-maximal effect; nearly all actives have a fitted effect of over 70% in size
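Compound inhibition of the preformed complex between 50 nM HP1-beta and 50 nM biotinylated H3K9me3 peptide was read by AlphaScreen. Buffer was PBS pH 7.4 with 0.01% Tween-20. Incubations ran 30 min at room temperature, with 10 ug/mL donor/acceptor beads.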
PI5P4Ka inh: qHTS for Inhibitors of phosphatidylinositol 5-phosphate 4-kinase (PI5P4K); Phosphatidylinositol 5-phosphate 4-kinase type-2 alpha (Homo sapiens), P48426; PI5P4Kalpha enzyme, ADP-Glo luminescence, 60 min; stronger effect = lower value; max response, %; 330,000 tested, 1.2% active; AID 652105, 2013; active = max response of -50% or lower; inconclusive = between -30% and -50%; inactive = -30% or higher; note: value at the top dose of about 77 µM; % is set by controls: 0 for no effect and ±100 for the full control effect
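Enzyme plus substrate dispensed, test compounds pinned in, then ATP (5 microM final) added. After 60 min at RT, ADP-Glo reagent 1 for 45 min and reagent 2 for 30 min preceded luminescence imaging.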
BAZ2B inh: qHTS Assay for Inhibitors of BAZ2B | Bromodomain adjacent to zinc finger domain protein 2B (Homo sapiens), Q9UIF8 | AlphaScreen BAZ2B-H3K14Ac peptide displacement | Potency, µM (highest dose often 114 µM), inactives show top-dose activity change, negative = inhibition, actives largely listed as inhibitors | 360,000 tested, 4.4% active | AID 504333, 2011; note: potency is the fitted concentration of half-maximal effect; % is set by controls: 0 for no effect and ±100 for the full control effect; nearly all actives have a fitted effect of over 60% in size
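AlphaScreen luminescence quantifies BAZ2B engagement of H3K14Ac peptide; the protein and biotinylated peptide are both at 50 nM final, buffer PBS pH 7.4 with 0.01% Tween-20, all steps at room temperature.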
Active calls of the source: *; ? = inconclusive; / = no result shown; [ ] = another dose, or the depositor's remark. Shown are actives, neighbours in structure and some others; about 7% of the full set was active somewhere. Unless noted, calls come from the whole dose curve; as a rule, active = well fitted curve in the direction sought with a large enough effect; inconclusive = small, poorly fitted or top-dose-only effect, or another doubt; inactive = no such curve, though single readings can be large; an effect the other way counts as inactive or inconclusive.

SMILES	PLK1 PBD inh	KAT2A inh	JMJD2A Tudor	HP1b chromo inh	PI5P4Ka inh	BAZ2B inh
Cc1ccccc1-c1cc(C(=O)Nc2sc(C)c(C)c2C(N)=O)c2ccccc2n1	27µM*	-12%	?	?	?	?
O=C(Nc1cc(C(F)(F)F)cc(C(F)(F)F)c1)Nc1cnn(-c2ccc([N+](=O)[O-])cc2)c1C(F)(F)F	0%	-17%	-8%	14%	1	-1%
COc1ccc([N+](=O)[O-])cc1-n1cccc1	-8%	-1%	?	?	-4	50µM*
CCCCCCC/C=C\CCCCCCCCC(=O)O	/	8.9µM*	/	/	/	/
COc1ccccc1CC(=O)NC1CCC(C)CC1 (stereo not drawn)	-22%	-10%	-9%	22%	-1	-26%
CCc1ccc(Sc2cc(C(=O)NCCCN3CCCC(C)C3)c3ccccc3n2)cc1 (stereo not drawn)	/	-5%	-35%	3%	/	-21%
CCNC(=S)Nc1cccc(F)c1C	?	-1%	-21%	1%	2	-22%
O=S1(=O)CC(N2CCSCC2)CN1Cc1cn(Cc2ccccc2)nn1 (stereo not drawn)	-6%	/	/	/	-1	/
CCOC(=O)CS(=O)(=O)c1nc(-c2ccc(F)cc2)cc(C(F)(F)F)n1	5.3µM*	-6%	-2%	32%	-11	-3%
CC1=CC(=NOC(=O)c2cccc([N+](=O)[O-])c2)C=C(C)C1=O	6.7µM*	-16%	-27%	24%	-16	?
CSc1ncccc1C(=O)OCC(=O)c1ccc(Br)s1	19µM*	-9%	?	?	-9	24%
Nc1c(C(=O)O)sc2nc(-c3ccccc3)cc(-c3ccc(Cl)cc3)c12	?	-3%	?	10%	-19	?
CCN1CCN(Cc2ccc(OC)c(OCc3ccccc3)c2)CC1	-5%	/	-19%	8%	/	-38%
O=C(NCCN1CCOCC1)C1CC(=O)N(c2ccc(Cl)cc2)C1 (stereo not drawn)	-2%	-2%	-1%	15%	3	-5%
Cc1ccc(NC(=O)CN(C)S(=O)(=O)c2ccc3[nH]c(=O)oc3c2)c(C)c1	-23%	0%	-14%	34%	-16	4%
Nc1[nH]c(=S)[nH]c(=O)c1-c1ccccc1	?	-17%	35µM*	-28%	-14	1%
c1ccc(OCCN2CCOCC2)cc1	1%	-2%	20µM*	?	0	35µM*
COc1cccc(/C=C/c2ccccn2)c1O	27µM*	-4%	-6%[11.4 µM]	9%	3	0%
O=C(CSc1nc2ncc(Br)cc2[nH]1)c1cccc([N+](=O)[O-])c1	-7%	-5%	-34%	20%	2	-12%
Cc1nnc(-c2ccccc2)c(=O)n1/N=C/c1c(O)ccc2ccccc12	-1%	-1%	56µM*	3%	7	25µM*
CCOc1ccccc1OCCOCCOc1ccccc1[N+](=O)[O-]	-22%	-1%	9%[57.1 µM]	59%	-4	-1%
CCOC(=O)c1cc(-c2ccccc2)n(CCC(=O)N2CCN(c3ccc(OC)cc3)CC2)c1C	-4%	-4%	?	?	3	25µM*
CCN(CC)CCOC(=O)C(Cc1ccco1)Cc1cccc2ccccc12 (stereo not drawn)	1%	/	13µM*	?	-2	/
c1cnc(N2CCN(c3ncc4c(n3)CCNC4)CC2)nc1	/	-12%	?	54%	/	?
COc1cc(CNc2nc3c(C)cc(C)cc3s2)ccc1O	-6%	0%	?	-18%	2	50µM*
SMILES	PLK1 PBD inh	KAT2A inh	JMJD2A Tudor	HP1b chromo inh	PI5P4Ka inh	BAZ2B inh
CCc1noc(C)c1C(=O)Nc1cc(S(=O)(=O)N(CC)CC)ccc1N1CCOCC1	-7%	-2%	-26%	19%	0	-1%
Cc1cccc(C(=O)NCc2cn3cccc(C)c3n2)c1	/	-6%	-19%	63%	/	3%
COc1ccc(CN2C(=O)c3ccccc3C2c2nnnn2-c2ccc3c(c2)OCCO3)cc1 (stereo not drawn)	-8%	/	/	/	2	/
CC(Sc1nc(-c2ccccc2)cc(C(F)(F)F)n1)C(=O)N1CCCC1 (stereo not drawn)	-3%	-8%	-6%	57%	-6	12%
CCn1c2ccccc2c2cc(NC(=O)C(=O)N3CCOCC3)ccc21	21µM*	1%	?	?	-5	-19%
CC1(C)CC(=O)C(C(C2=C(O)CC(C)(C)CC2=O)c2cccc(O)c2)C(=O)C1 (stereo not drawn)	?	15%	-12%	44%	/	3%
O=C(COc1ccccc1)Nc1nc(-c2ccncc2)cs1	27µM*	-21%	-6%	-19%	-25	-13%
CCCCn1c(SCC(=O)Nc2nnc(C)s2)nnc1-c1ccoc1C	1%	-4%	10%	12%	7	0%
O=C(NCCc1c[nH]c2ccccc12)/C(=C/c1cccnc1)NC(=O)c1cccs1	-3%	-1%	-15%	26%	1	-30%
O=[N+]([O-])c1cc(F)c2cccnc2c1O	?	-6%	10µM*	11%	-8	11µM*
COc1ccc(S(=O)(=O)NC(C)CCc2ccccc2)cc1 (stereo not drawn)	5.3µM*	2%	?	-12%	?	5%
O=C1/C(=C\c2ccc3c(c2)OCO3)CCC/C1=C/c1ccc2c(c1)OCO2	-1%	-19%	?	-22%	1	25µM*
COc1ccc(-c2csc(NC(=S)NC(=O)c3cccs3)n2)cc1OC	-27%	-11%	-34%	-5%	-67*	?
CCOC(=O)c1c(C)oc2nc(C)nc(NCc3cccc(Cl)c3)c12	/	3%	45%	57%	/	-7%[57.1 µM]
COC(=O)c1ccccc1C(=O)c1cccc2ccccc12	-15%	-5%	34%	76%	5	15%
Cc1cc2c(cc(C(=O)OCC(=O)NC3CCCCC3)n2C)o1	27µM*	/	22µM*	-29%[57 µM]	-16	/
COCCN(C(=O)COC(=O)C1CC(=O)N(c2ccc(C)cc2)C1)c1c(N)n(Cc2ccccc2)c(=O)[nH]c1=O (stereo not drawn)	-11%	/	/	/	-5	/
O=C1NC(=Nc2ccccc2Cl)S/C1=C\c1ccc(C(=O)O)cc1	-28%	-1%	-15%	19%	-65*	-18%
COc1ccc(CNC(N)=O)cc1OC	-3%	-3%[0.501 µM]	-3%	38%	1	9%
FC(F)(F)c1cccc(N2CCN(Cc3cccnc3)CC2)c1	-6%	3%	1.3µM*	?	1	-34%
